# Screening data: PubChem, National Center for Advancing Translational Sciences (NCATS)
# HT1080-NT tox – kills 2HG-producing HT-1080-NT fibrosarcoma cells; HT-1080-NT fibrosarcoma viability, CellTiter-Glo ATP luminescence, 48 h; Potency, µM (titrated, usually from 46.1 µM), usual class: cytotoxic; 360,000 tested, 1.6% active; AID 686970;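 further: NT is the 2HG producing partner of a matched IDH1 knockdown line; nearly all actives have a fitted effect of over 55% in size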
#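 HT-1080-NT fibrosarcoma cells (2HG-overproducing), 750 cells/well in RPMI with 5% FBS, dosed after 2 h and incubated 48 h at 37C. CellTiter-Glo luminescence normalized to DMSO and no-cell wells; concentration-response curves fitted and classed.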
# TDP1 cell CPT – DT40-hTDP1 cell growth loss with CPT | chicken DT40 Tdp1-/-;hTDP1 cells + 20 nM CPT, ATP luminescence, 48 h | Potency, µM (doses to about 46.2 µM), actives largely listed as inhibitors | 420,000 tested, 12% active; further: nearly all actives have a fitted effect of over 55% in size
#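 Chicken DT40 Tdp1-/- cells complemented with human TDP1, 400 cells/well, exposed to compounds plus 20 nM camptothecin for at least 48 h at 37 C; viability read as ATP content by CellTiter-Glo luminescence.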
# IL-1B inflam inh – inflammasome signaling inhibition, IL-1 beta readout. activity change, % at 57.5 µM. AID 743279. 360,000 tested, 4.7% active. THP-1 LPS/ATP IL-1B secretion, AlphaLISA, 16 h; stronger effect = lower value; in the data active means activity change below about -50%; inconclusive means mostly about -30% to -49%
#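 THP-1 cells pretreated 1 hr with compounds (up to 57.5 uM final), then stimulated with LPS (250 ng/mL final) plus ATP (1.25 mM final); secreted IL-1B measured by AlphaLISA after 16 hr, decreased signal indicating inhibition.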
# ELG1 repair inh – inhibitors of ELG1-dependent DNA repair in HEK293T cells; HEK293T ELG1-luciferase reporter, luminescence, 16 h; DNA damage induced by 5-fluorouridine; 330,000 tested, 2.3% active; Potency, µM (series often up to 46.1 µM), hits mostly inhibitors; further: nearly all actives have a fitted effect of over 55% in size
#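 Reporter activity after DNA damage by 5-fluorouridine is monitored. Compound-treated cells incubate 16 hr at 37 °C, then ONE-Glo is added for 30 min before luminescence reading.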
# TDP1 cell noCPT – qHTS for Inhibitors of human tyrosyl-DNA phosphodiesterase 1 (TDP1): qHTS in cells in absence of CPT; DT40 Tdp1-/- hTDP1 cells, no CPT, ATP luminescence, 48 h; Potency, µM (series often up to 46.2 µM), most hits filed as inhibitors; 420,000 tested, 15% active; further: nearly all actives have a fitted effect of over 55% in size
#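 Chicken DT40 Tdp1-/- cells complemented with human TDP1, screened without camptothecin (DMSO vehicle only), 400 cells/well. Compounds pin-transferred, cells incubated at 37 °C for at least 48 hr. Growth read as ATP-dependent luminescence (CellTiter-Glo, 30 min at RT).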
# HT1080 IDH1KD tx – toxicity to HT-1080 IDH1 knockdown cells (counter line) | HT-1080 IDH1 knockdown viability, ATP luminescence, 48 h | Potency, µM (doses to about 46.1 µM), most hits filed as cytotoxic | 360,000 tested, 2% active | AID 686971
#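 IDH1KD HT-1080 cells, 750/well, RPMI + 5% FBS; compound pinned after 2 h settling; 48 h, 37 °C; CellTiter-Glo luminescence; % activity normalised to DMSO and no-cell wells; curves fitted, classed by r2 and efficacy.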
# Hits are given with their value; n = inactive; u = inconclusive; x = no result given; [ ] = another dose, or the depositor's remark. An excerpt weighted towards active compounds, which were near 19% of everything screened. Unless noted, the call rests on the fitted dose curve; in most records, active means well fitted curve in the direction sought with a large enough effect; inconclusive means small, poorly fitted or top-dose-only effect, or another doubt; inactive means no such curve, though single readings can be large; an effect the other way counts as inactive or inconclusive.
SMILES,HT1080-NT tox,TDP1 cell CPT,IL-1B inflam inh,ELG1 repair inh,TDP1 cell noCPT,HT1080 IDH1KD tx
CN(C)CCCNC(=S)Nc1ccc(-c2ccccc2)cc1,20.6µM,u,n,n,u,u
Cc1nc2ccc(NC(=O)c3ccc(Br)o3)cc2s1,n,n,-57,u,u,n
CCOc1ccc(S(=O)(=O)N2CCC(C(=O)Nc3ccccc3N3CCCC3)CC2)cc1,n,u,u,x,21µM,n
COc1ccc(C(=O)NC(C)CCCC(C)(C)O)cc1OC1CCN(C(C)=O)CC1 (stereo not drawn),n,n,n,n,n,n
CCOc1ccc(NC(=O)c2nc(SCc3ccccc3F)ncc2Cl)cc1,x,n,x,x,n,x
COc1ccc(C2=CC(c3cccc(C)c3)n3nnnc3N2)cc1 (stereo not drawn),x,u,x,x,16µM,x
Cc1cc(C)c(C#N)c(SCCS(=O)(=O)c2ccc(Cl)cc2)n1,n,u,-76.3,n,u,n
Cc1ccc(OCCNS(=O)(=O)c2ccc(N3CCCC3=O)cc2)cc1,n,6.5µM,n,u,5.8µM,n
Cc1ccc(CNC(=O)C2CCC(=O)N(Cc3cccc(F)c3)C2)s1 (stereo not drawn),n,n,n,x,n,n
O=S(=O)(c1cccc(S(=O)(=O)N2CCCC2)c1)c1cccc(S(=O)(=O)N2CCCC2)c1,n,13µM,n,20.6µM,u,n
Cc1ccc(OC(C)C(=O)N2CCN(CCc3ccncc3)CC2)cc1C (stereo not drawn),x,n,x,x,u,x
C/C(=N\NC(=S)Nc1ccccc1)C1Cc2ccccc2C(=O)O1 (stereo not drawn),n,u,n,n,u,n
N/C(=N\OC(=O)c1ccc(=O)n(Cc2ccccc2)c1)c1ccccn1,n,u,n,n,u,n
CC[C@]12C(=O)N(C)C[C@H]([C@@H]3C(=O)N(C)C(=O)[C@@H]31)N2C(=O)c1ccccc1,n,n,n,x,n,n
O=C(Nc1nccs1)c1ccc(Br)s1,n,n,n,u,n,n
O=C(CSc1nc2ccccc2nc1Cc1ccc(Cl)cc1)N1CCc2ccccc21,x,n,x,x,n,x
Cc1ccc(Nc2nc(CSc3nnnn3-c3ccccc3)cs2)cc1,n,u,n,x,18µM,n
O=C(Cn1cncn1)N/N=C/c1cccnc1,n,n,n,n,n,n
CN(Cc1ccccc1)S(=O)(=O)c1ccc(NC(=S)NC(=O)C2CCCC2)cc1,7.1µM,5.2µM,n,16µM,4.6µM,8.9µM
O=C1CCC/C(=N/Nc2ccc(Cl)cc2)C1,n,16µM,n,n,7.3µM,n
CCCCCC(=O)Nc1cc(S(=O)(=O)N2CCOCC2)ccc1N1CCCCC1,n,u,n,n,21µM,n
COc1cccc(CNC(=O)Cc2c(C(=O)O)c(C)cn2C)c1,x,n,x,x,n,x
CCCNC(=O)Cn1nc(-c2ccc(OC)cc2)c2cnc3ccc(F)cc3c21,x,n,x,x,n,x
COC(=O)c1ccccc1NC(=O)Cn1nc(C(F)(F)F)c2c1CCCC2,x,23µM,x,x,7.3µM,x
Cc1ccc(CNC(=O)C2CCCN(S(=O)(=O)c3c(C)noc3/C=C/N(C)C)C2)cc1 (stereo not drawn),n,u,n,n,u,n
SMILES,HT1080-NT tox,TDP1 cell CPT,IL-1B inflam inh,ELG1 repair inh,TDP1 cell noCPT,HT1080 IDH1KD tx
COc1ccc(CN2CCC(C)CC2)cc1OCc1ccccc1,n,u,n,n,n,n
Cc1ccc2nc(SCC(=O)N3CCOCC3)[nH]c2c1,n,n,n,u,n,n
C=CCc1ccc(OCCCCOc2ccc(C(=O)O)cc2)c(OC)c1,n,n,n,n,n,n
CCCc1nc2ccccc2n1Cc1ccccc1OC,u,n,n,u,u,n
O=C(CCc1ccccc1)Nc1cc(S(=O)(=O)N2CCOCC2)ccc1N1CCCC1,n,n,n,n,n,n
CNC(=S)N/N=C/c1cn(Cc2c(F)cccc2Cl)c2ccccc12,n,u,n,u,12µM,n
C#CCn1c(=NC(=O)CSC(C)=O)sc2cc(F)ccc21,n,10µM,n,n,21µM,n
CN1C(=O)C2(Oc3ccccc3C3CC(c4ccccc4)=NN32)c2ccccc21 (stereo not drawn),n,23µM,n,u,u,n
COc1ccc(NC(=O)c2ccccc2N(Cc2ccccc2)S(C)(=O)=O)c(OC)c1,n,23.1µM,n,u,u,n
COC(=O)Cc1c(C)c2ccc(OCC(=O)N3CCCC(C)C3)c(C)c2oc1=O (stereo not drawn),n,25.9µM,n,u,u,n
O=C(O)CCCNS(=O)(=O)/C=C/c1ccccc1,n,n,n,n,n,n
